AmpC inh detg – AmpC beta-lactamase inhibition with detergent present. P00811. AmpC hydrolysis of nitrocefin, absorbance 480 nm, 0.01% Triton. Potency, µM (top dose mostly 114 µM), without a hit: at the highest dose activity change, negative = inhibition, usual class: inhibitors. 0.041% of 370,000 active. AID 485294;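 note: potency is the fitted concentration of half-maximal effect; 0% = no-compound wells and -100% = no-enzyme wells; nearly all actives have a fitted effect of over 25% in size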
Target sequence (P00811 whole entry, looked up): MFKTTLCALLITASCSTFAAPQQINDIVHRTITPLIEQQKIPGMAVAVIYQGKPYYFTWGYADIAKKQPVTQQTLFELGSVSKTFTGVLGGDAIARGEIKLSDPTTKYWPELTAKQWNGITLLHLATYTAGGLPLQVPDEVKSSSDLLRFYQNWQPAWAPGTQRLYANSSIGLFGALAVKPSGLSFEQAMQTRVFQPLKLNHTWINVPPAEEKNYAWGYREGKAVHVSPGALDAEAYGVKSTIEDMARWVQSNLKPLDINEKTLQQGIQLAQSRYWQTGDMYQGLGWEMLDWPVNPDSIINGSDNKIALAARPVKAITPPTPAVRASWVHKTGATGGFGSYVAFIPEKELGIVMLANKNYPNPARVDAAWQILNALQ
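AmpC (5.3 nM in the dispensed reagent) in 20 mM phosphate pH 7.0 with 0.01% (detergent screen) or 0.0001% Triton X-100 was preincubated with compounds for 15 min at room temperature. Nitrocefin was then added from an 800 uM solution, and hydrolysis was followed at 480 nm.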
Cycloheximide cs – counter-screen hit for Shiga toxin inhibitors, cycloheximide; cell reporter, cycloheximide protein synthesis inhibition counterscreen; max response, %; 12% of 300,000 active; AID 2314; in the data active = max response mostly above about 13%, no sharp cut-off; inactive = mostly below about 14%; note: read at 38.3 µM for the half of the compounds with a filed dose; 0% is about no effect
NS1 function inh – inhibitors of influenza NS1 protein function | Potency, µM (titrated, usually from 46.1 µM), without a hit: at the top dose activity, positive = more growth | 0.4% of 270,000 active; calls by dose curve; note: potency is the fitted concentration of half-maximal effect; actives are rising curves; nearly all actives have a fitted effect of over 50% in size
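S. cerevisiae expressing influenza A NS1, grown in glucose, washed, then diluted 1:100 into pH 6.0 -URA galactose medium with 23 nl compound. Growth recovery read as OD600; NS1-free strain serves as control.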
AmpC no deterg – inhibitors of E. coli AmpC beta-lactamase without detergent. P00811. AmpC nitrocefin hydrolysis, absorbance 480 nm, 0.0001% Triton. Potency, µM (titrated, usually from 57.1 µM), for inactives: at the top dose activity change, negative = inhibition, most hits filed as inhibitors. 0.52% of 330,000 active. AID 485341;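 note: potency is the fitted concentration of half-maximal effect; plate controls were no compound for no effect and no enzyme for full effect; nearly all actives have a fitted effect of over 20% in size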
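AmpC (5.3 nM in the dispensed reagent) in 20 mM phosphate pH 7.0 with 0.01% (detergent screen) or 0.0001% Triton X-100 was preincubated with compounds for 15 min at room temperature. Nitrocefin was then added from an 800 uM solution, and hydrolysis was followed at 480 nm.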
Shiga toxin inh – Shiga toxin inhibition. Vero cells, Shiga toxin protein synthesis inhibition reporter. inhibition, % at 38.7 µM. 9.2% of 290,000 active. AID 2315; in the data active = inhibition mostly above about 28%, no sharp cut-off; inactive = mostly below about 43%; note: 0% is about no effect
* = called active by the depositor; ? = inconclusive; / = not tested or not shown. The sample as a whole holds a higher share of hits than the screen did. Unless noted, calls come from the whole dose curve; as a rule, active = well fitted curve in the direction sought with a large enough effect; inconclusive = small, poorly fitted or top-dose-only effect, or another doubt; inactive = no such curve, though single readings can be large; an effect the other way counts as inactive or inconclusive.

SMILES	AmpC inh detg	Cycloheximide cs	NS1 function inh	AmpC no deterg	Shiga toxin inh
Cc1cc(C)c2c(n1)nn1c(C)c(CCC(=O)Nc3cccc(C)c3C)c(C)nc21	22.2%	/	/	/	/
Cc1cccc(C)c1OCC(=O)Nc1ncn[nH]1	?	-3.0	-18.8%	-14.4%	-14.4
CN(C)CCCNc1oc(/C=C/c2ccccc2)nc1C#N	4.1%	42.0*	-1.8%	-0.9%	65.2*
CCc1ccc(C(=O)COC(=O)c2ccc(Cl)nc2)cc1	-14.6%	41.5*	/	-19.3%	65.2*
O=C(Nc1ccc(C(=O)NCC2CCN(Cc3ccccc3F)CC2)cc1)C1=CSCCO1	-3.7%	14.4*	5.0%	17.8%	28.6
Cc1cccc(/C=C\c2nc3ccccc3c(=O)[nH]2)c1	-8.6%	70.2*	-19.9%	-15.6%	93.3*
O=C(Cn1c2ccccc2c(=O)c2ccccc21)N/N=C/c1cc([N+](=O)[O-])ccc1N1CCCCCC1	-4.7%	-5.0	13.9%	-8.8%	-13.4
N=C1SCC(=O)N1c1ccc(Cl)cc1	-14.1%	-3.9	15.8%	-28.3%	-6.9
COc1ccc(N2C3=[N+](CC2(C)O)c2ccccc2CC3)cc1 (stereo not given)	-13.3%	22.0*	?	-13.7%	11.7
O=C(CCSc1ccccc1)Nc1nccs1	-1.9%	19.1*	-6.6%	-30.5%	36.1
Nc1nc(-c2c[nH]c3ccccc23)cs1	?	16.8	8.8%	-28.4%	44.4
CC(C)OC(=O)CSc1nc(N)c(C#N)cc1C#N	0.8%	26.7*	-2.1%	-13.6%	42.4*
CCN1CCN(c2ccc(Nc3ccnc4ccccc34)cc2)CC1	?	/	/	2.1%	/
O=C1C2CC=CCC2C(=O)N1c1ccc(NCCc2ccc(O)cc2)c([N+](=O)[O-])c1 (stereo not given)	?	33.0*	-4.8%	-11.9%	63.0*
O=C(COC(=O)C12CC3CC(CC(C3)C1)C2)Nc1nc2c(F)c(F)c(F)cc2s1	-0.8%	-1.7	9.1%	10µM*	-1.1
O=C(c1ccccc1)c1cccs1	-5.4%	6.1	/	2.3%	33.3
COc1ccc(OCc2cc(/C=N\NC(=O)c3ccccc3)ccc2OC)cc1	5.4%	32.8*	-35.8%	-12.5%	72.2*
CCOc1ccc(C(=O)NCC(C)C)cc1	-4.3%	21.8*	-3.9%	/	57.5*
COc1ccc(OC)cc1	/	/	/	-9.7%	/
CCCc1cc(NCCCn2ccnc2)n2nc(C)c(-c3ccccc3)c2n1	8.4%	-6.8	1.3%	100.8%	-5.9
CCOc1ccc2c(c1)nc(SCC(=O)c1cccs1)n2C	-7.5%	50.5*	-7.5%	-26.6%	81.3*
O=C(/C=C/c1ccco1)NC(=S)Nc1cccc(-c2nc3ccccc3o2)c1	-0.2%	9.2	7.2%	-52.2%	4.7
O=C(CC1COc2ccccc2O1)NCCc1ccccc1 (stereo not given)	1.3%	51.7*	-10.7%	-3.4%	64.0*
N=C(N)SCCN=C(N)N	/	-0.1	/	/	-8.4
CCc1ccc(-c2csc3nc[nH]c(=O)c23)cc1	?	22.5*	-14.3%	-13.9%	15.3
SMILES	AmpC inh detg	Cycloheximide cs	NS1 function inh	AmpC no deterg	Shiga toxin inh
Clc1ccc(-n2ncc3c(NCc4cccs4)ncnc32)cc1	0.9%	-4.5	-13.2%	-9.6%	-5.1
COC(=O)[C@@H]1OC(c2ccccc2)O[C@H]1C(=O)OC	/	-6.3	/	/	-3.1
CCCCOC(=O)c1ccc(NC(=O)c2cc(Cl)ccc2OC)cc1	?	9.8	-1.1%	-23.7%	-3.0
COc1ccc(-c2noc(CCC(=O)N3CCN(c4ccccc4Br)CC3)n2)cc1	/	/	/	0.2%	/
COc1ccc(-c2cnc(OC(C)(C)C)nc2OC(C)(C)C)cc1OC	1.2%	-3.4	-2.4%	112.7%	-11.5
COc1cc(/C=C2/SC(=S)N(Cc3ccccc3)C2=O)ccc1O	15.8%	-1.4	22.5%	-36.7%	34.8
COc1cc2c(cc1NC(=O)Nc1ccc(F)cc1)oc1ccccc12	?	-1.5	12.3%	14.1µM*	-7.8
Cc1ccc(-n2nc3c(N4CCC(C(=O)NC(C)c5ccccc5)CC4)nnc(C)c3c2C)cc1 (stereo not given)	3.8%	/	/	/	/
Cc1ccc(NC(=O)CC2NCCNC2=O)cc1 (stereo not given)	-12.6%	10.5*	-1.2%	-12.5%	17.5
CCn1ncc(Br)c1C(=O)Nc1ccc2c(c1)OCCO2	-3.2%	69.9*	/	-13.8%	98.7*
Nc1ccccc1C(=O)OCC(=O)c1ccc2c(c1)OCCO2	7.3%	31.1*	13.4%	-28.7%	73.8*
CC(C)c1nc(SCC(=O)c2ccc(F)cc2)c2ccccc2n1	1.6%	20.3*	-2.3%	32.0%	31.1
COc1ccc(-c2csc3nc(C)nc(N4CCN(c5ccc(C(C)=O)cc5)CC4)c23)cc1OC	2.1%	31.1*	/	115.7%	65.2*
Cc1nc2cc(CO)ccc2n1C	3.0%	-2.8	-10.2%	-15.3%	-7.3
Cc1cc2c(=O)[nH]c(N)nc2nc1C	/	/	0.7%	/	/
CCC(=O)NC1=C(NC(C)c2ccccc2)C(=O)c2ccccc2C1=O (stereo not given)	-1.1%	16.0	-3.3%	-4.2%	43.3
Cc1ccn2c(C(=O)c3ccc(Cl)cc3)cnc2c1	-8.7%	51.5*	-17.4%	-2.2%	90.7*
Oc1ccc(Nc2nc(-c3ccc4ccccc4c3)cs2)cc1	?	48.9*	-56.5%	-36.0%	120.6*
COc1ccccc1C(=O)N/N=C(\C)CC(=O)Nc1ccc2c(c1)OCCO2	-1.0%	9.4	-3.8%	-0.8%	29.9
COc1ccc2cnn(CCOc3cc(C)ccc3C(C)C)c(=O)c2c1OC	-10.0%	-2.0	-17.8%	204.8%	19.8
Cc1ccc(N2CCN(S(=O)(=O)c3ccc(Cl)s3)CC2C)cc1 (stereo not given)	?	14.9*	-22.8%	-40.8%	22.0*
CC(C)Cc1cc(C(=O)NCCN2CCOCC2)no1	?	-1.1	3.0%	0.501µM*	1.8
O=[N+]([O-])c1ccccc1OCCOc1ccccc1[N+](=O)[O-]	-6.4%	17.7*	3.8%	-14.8%	49.7*
O=C(NCc1ccccc1)c1ccc(S(=O)(=O)C(F)F)cc1	4.3%	15.2	6.0%	-7.0%	1.8
COc1cccc(-c2nn(Cc3ccccc3)cc2C(=O)O)c1	1.4%	2.6	0.4%	-6.3%	24.9
